The structures appear in SMILES notation. Compounds without any hit were thinned out: in the full panel of roughly 83,000, 20% have a hit.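 48-hour exposure, single concentration, 96-well plates; percent growth endpoint where 0 means no net growth. Active: below 10.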 Unmarked numbers belong to inactive results. The source made the active and inactive calls.

What all share (experiment): NCI-60 one-dose screen, 48 h (100 = growth as untreated, 0 = no growth, -100 = all killed)
Common to all, as to settings: 10 µM unless noted

The test system of test [1] is NCI-H23 lung.
Test [2] concerns NCI-H226 lung.
The subject of test [3] is NCI-H322M lung.
Test [4] has as its system HOP-62 NSCLC.
Test [5] has as its system NCI-H460 lung.
Test [6] relates to HOP-92 NSCLC.
In test [7] the test system is NCI-H522 lung.
Test [8] relates to A549/ATCC NSCLC.
The test system of test [9] is 786-0 renal.
For test [10], the system named is COLO 205 colon.
In test [11] the test system is DU-145 prostate.
In test [12] the test system is K-562 leukemia.
For test [13], the system named is MALME-3M melanoma.
Test [14] concerns MDA-MB-231 breast.
Test [15] relates to RXF 393 renal.
Test [16] has as its system SF-268 CNS.
The test system of test [17] is SF-295 CNS.
Test [18] has as its system SF-539 CNS.
The subject of test [19] is UACC-257 melanoma.
Test [20] concerns M14 melanoma.

For `COc1cc(C(=O)/C=C/c2c(-c3ccc(F)cc3)nc3sc(C)cn23)cc(OC)c1OC`, the growth in [1] is 28.9%; in test [2], 58.5%; in test [3] it was 52%; in test [4] it was 79%; in test [5] it was 28.7%; in test [6], 23.4%. For the same compound, the growth in test [7] is 93.4%; in test [8], 45.4%; in [9], 40.8%; in test [10] it was 52%; in test [11] it was 39.2%; in test [12] it was 7.75% (active). In addition, the growth in test [13] was 6.76% (active); in [14], 38.2%; in test [15], 44.2%; in [16], 40.4%; in test [17] it was 32.4%; in test [18], 57.7%. In addition, the growth in test [19] is 21.4%; in test [20], 32.3%.

For `Cn1c(-c2c(N)n(Cc3cccnc3)c3nc(C#N)c(C#N)nc23)nc2ccccc21`, the growth was 92.2% in test [1]; 98.4% in test [2]; 77% in test [3]; 95.3% in test [4]; 106% in [5]; 2.81% (active) in [6]. Also, the growth in [7] was 76.4%; in test [8], 94.6%; in test [9], 91%; in test [10] it was 117%; in test [11], 95.7%; in test [12], 51.1%. For the same compound, the growth in test [13] is 53.5%; in test [14] it was 89.2%; in test [15] it was 65.9%; in test [16], 98.8%; in [17] it was 110%; in test [18], 64.7%. Besides, the growth is 102% in [19] and 91.1% in test [20].

For `COc1ccc(C2=Nc3c(N)ncnc3NC(c3ccc4c(c3)OCO4)C2)cc1` (stereo not given), the growth was 69.7% in test [1]; 85.5% in [2]; 99.4% in test [3]; 68.1% in [4]; 102% in test [5]; 45.4% in [6]. The growth in test [7] is 87.4%; in test [8] it was 89.3%; in [9], 55.6%; in test [10] it was 102%; in test [11] it was 97.1%; in test [12], 113%. Also, the growth is 105% in [13]; 73.9% in test [14]; 66% in [15]; 89.6% in test [16]; 118% in [17]; 90.3% in [18]. In addition, the growth in test [19] was 116%; in [20], 73.8%.

`CCOC(=O)c1csc(NC(=O)COc2cccc(/C=C3\Oc4cc(OC)ccc4C3=O)c2)n1`: the growth was 90.7% in test [1]; 89.5% in test [2]; 99.7% in [3]; 125% in [4]; 107% in test [5]; 62.6% in test [6]. For the same compound, the growth is 49.8% in [7]; 94% in test [8]; 110% in [9]; 110% in test [10]; 102% in test [11]; 52.1% in test [12]. In addition, the growth in test [13] was 109%; in test [14], 67.9%; in [15], 114%; in [16], 109%; in test [17], 121%; in test [18] it was 106%. Besides, the figures for the growth in test [19] and in test [20] were 91.7% and 111%, respectively.

Consider `COC1=C(OC)C(=O)C(OC)=C(OC)C1=O`, for which the growth in test [1] is 98.6%; in [2] it was 93.6%; in test [3], 95.7%; in test [4] it was 112%; in test [5], 108%; in [6], 103%. Also, the growth was 108% in test [7]; 90% in test [8]; 99.3% in test [9]; 113% in test [10]; 101% in test [11]; 87.2% in test [12]. For the same compound, the growth in test [13] was 101%; in test [14], 46.3%; in test [15] it was 95%; in test [16], 94.4%; in [17], 97.7%; in [18] it was 114%. Also, the growth was 107% in test [19] and 105% in test [20].

With `CC(C)CCC[C@@H](C)[C@H]1CC[C@H]2[C@@H](Nc3ccc(O)cc3)CCC[C@]12C`, the growth was 84.2% in test [1]; 105% in [2]; 105% in test [3]; 108% in test [4]; 104% in test [5]; 136% in test [6]. For the same compound, the growth in test [7] was -42.6% (active); in [8] it was 95.5%; in [9], 109%; in [10], 95.5%; in [11], 96.5%; in test [12], 105%. Besides, the growth is 133% in test [13]; 109% in [14]; 70.6% in [15]; 80.2% in test [16]; 98.5% in [17]; 17.5% in [18]. Moreover, the values for the growth in [19] and in test [20] were 42.2% and 102%, respectively.

On to `COc1cccc(-c2nn(-c3ccccc3)cc2-c2ccnc(NCCCNC(=O)c3ccccc3)c2)c1`, for which the growth in test [1] was 51.3%; in test [2] it was 61.4%; in [3] it was 95.2%; in [4], 53.6%; in test [5] it was 51.7%; in test [6], 41.5%. For the same compound, the growth is 38.3% in test [7]; 30.7% in test [8]; 40.2% in test [9]; 35.2% in [10]; 64.7% in test [11]; 11.2% in test [12]. Also, the growth was 57.5% in test [13]; 45.9% in test [14]; 63.3% in test [15]; 66.2% in test [16]; 51.5% in [17]; 80.2% in test [18]. The growth is 40.7% in [19] and 33.3% in test [20].

`COc1cccc(C(=O)NCCNc2cc(-c3cn(-c4ccccc4)nc3-c3cccc(OC)c3)ccn2)c1`: the growth in [1] is 59.7%; in test [2], 77.3%; in [3], 92.6%; in [4] it was 61%; in [5], 57.4%; in [6] it was 46.2%. For the same compound, the growth in test [7] was 35.8%; in [8], 43.6%; in [9], 50.5%; in test [10], 59%; in test [11], 64%; in test [12], 32.4%. The growth in [13] was 81%; in test [14], 62.1%; in [15], 74.2%; in test [16], 68.9%; in [17], 58.3%; in test [18], 87.3%. Further, the growth in test [19] is 46.9%; in [20], 51.3%.

The record behind these values is PubChem BioAssay (NCI).
